Laboratory results published in the supplement of paper PMC3545927.
Some of the results follow. The hit rate among all sequences tested is not known here.

Biological target: furin, P09958
Assay: furin cleavage Z-score vs untreated control; higher = more cleavage, active = 3.5 or more, inactive = 1 or less, 8 variable residues between constant flanks
Procedure, shortened: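 The cleavage Z-score is the log read count relative to furin-free reactions, lowess-adjusted and scaled by median absolute deviation. Counts came from sequencing DNA released from bead-bound 8-mer peptide–cDNA fusions after digestion with purified furin for 7.5, 15 or 30 min.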
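Also: purified furin at 1:10 enzyme:substrate in 50 mM HEPES pH 7.5.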

furin, P09958, sequence (P09958 whole entry): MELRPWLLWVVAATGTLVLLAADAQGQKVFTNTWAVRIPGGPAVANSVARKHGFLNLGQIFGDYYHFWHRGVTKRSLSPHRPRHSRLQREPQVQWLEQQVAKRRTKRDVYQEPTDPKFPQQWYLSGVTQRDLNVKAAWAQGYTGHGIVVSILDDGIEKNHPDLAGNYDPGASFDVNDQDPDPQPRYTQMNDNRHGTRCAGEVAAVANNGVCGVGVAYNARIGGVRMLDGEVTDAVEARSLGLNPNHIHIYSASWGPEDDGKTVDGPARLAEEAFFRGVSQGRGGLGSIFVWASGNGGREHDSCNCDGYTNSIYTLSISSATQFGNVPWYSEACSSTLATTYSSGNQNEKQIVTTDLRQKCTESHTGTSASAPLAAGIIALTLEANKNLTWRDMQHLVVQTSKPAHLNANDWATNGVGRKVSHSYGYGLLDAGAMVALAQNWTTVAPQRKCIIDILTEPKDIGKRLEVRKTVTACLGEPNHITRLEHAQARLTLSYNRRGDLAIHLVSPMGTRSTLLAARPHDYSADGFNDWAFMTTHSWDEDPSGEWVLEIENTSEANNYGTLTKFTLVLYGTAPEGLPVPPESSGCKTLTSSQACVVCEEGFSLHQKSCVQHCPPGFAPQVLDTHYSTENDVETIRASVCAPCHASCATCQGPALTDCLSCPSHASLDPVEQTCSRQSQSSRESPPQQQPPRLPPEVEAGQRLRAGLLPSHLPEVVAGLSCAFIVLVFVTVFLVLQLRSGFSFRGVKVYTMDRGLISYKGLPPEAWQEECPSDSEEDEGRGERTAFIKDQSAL

| Sequence | furin cleavage Z-score (7.5 min) | furin cleavage Z-score (15 min) | furin cleavage Z-score (30 min) |
| --- | --- | --- | --- |
| CAVAYQATVCAGNASASA [HC954] | -0.525 (inactive) | -0.292 (inactive) | -0.577 (inactive) |
| CAMFDSSVLCAGNASASA [HC916] | -1.5 (inactive) | -1.04 (inactive) | 0.432 (inactive) |
| CADGRRFRQAAGNASASA [FS-1668] | -1.15 (inactive) | -1.53 (inactive) | -0.448 (inactive) |
| CAICTTPCSGAGNASASA [HC1944] | -1.41 (inactive) | -0.982 (inactive) | 0.0737 (inactive) |
| CASTPCSVHLAGNASASA [HC2530] | -0.933 (inactive) | 0.438 (inactive) | 1.38 |
| CALHVWIPPLAGNASASA [HC589] | 1.25 | 1.42 | 0.509 (inactive) |
| CARSGRRRRSAGNASASA [FS-88] | 5.85 (active) | 5.32 (active) | 4.99 (active) |
| CAIPKRLRRSAGNASASA [FS-35] | 1.85 | 0.768 (inactive) | 1.2 |
| CAPPRRLRRSAGNASASA [FS-841] | 5.16 (active) | 4.08 (active) | 3.48 |
| CAGRRRRHRSAGNASASA [FS-532] | 9.48 (active) | 10.3 (active) | 6.94 (active) |
| CARSGAPTYSAGNASASA [HC421] | 0.424 (inactive) | -0.13 (inactive) | -0.882 (inactive) |
| CASRRRRARSAGNASASA [FS-872] | 8.77 (active) | 9.73 (active) | 7.27 (active) |
| CARSGRSRSRAGNASASA [FS-1926] | -0.645 (inactive) | -0.505 (inactive) | -1.41 (inactive) |
| CAAWRHRARSAGNASASA [HC1620] | 0.0962 (inactive) | 1.9 | 1.59 |
| CAILNAASLAAGNASASA [HC537] | -1.87 (inactive) | -0.982 (inactive) | 0.861 (inactive) |
| CATTPCYGSWAGNASASA [HC77] | 0.0798 (inactive) | 1.4 | -0.0858 (inactive) |
| CALAHGVRVLAGNASASA [HC236] | 0.101 (inactive) | 1.37 | 0.879 (inactive) |
| CAPPRRRRRSAGNASASA [FS-948] | 8.33 (active) | 8.78 (active) | 7.37 (active) |
| CAPPRRRARSAGNASASA [FS-72] | 11.2 (active) | 10.8 (active) | 7.57 (active) |
| CAPTDPRRRSAGNASASA [HC215] | 0.57 (inactive) | 3.28 | 0.563 (inactive) |
| CAPPWRLRRSAGNASASA [FS-1383] | 9.19 (active) | 9.31 (active) | 7.39 (active) |
| CARSTRDRRSAGNASASA [FS-1273] | 11.6 (active) | 13.1 (active) | 9.03 (active) |
